Measurements from PubChem BioAssay (NCI).
About 83,000 compounds went through this panel and 20% of them were active in at least one assay; those are over-represented in the sample as a whole.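 How to read the values: 0–100, growth inhibition (40 = 60% inhibited); 0, no net growth; -100 to 0, cell death (-40 = 40% of starting cells died; -100 = all dead).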 Values without a mark were called inactive. Active and inactive are the calls of the source. How the source made its calls: active means growth percent below 10; inactive means the rest.

Tested on: HL-60(TB) leukemia
Experiment: NCI-60 one-dose screen, 48 h (100 = growth as untreated, 0 = no growth, -100 = all killed)
Conditions: 10 µM unless noted

SMILES	growth
O=c1oc2c(cnc3ccccc32)cc1-c1cccs1	98.2%
O=C(Nc1ccc(OCc2nnc(-c3ccc(Cl)cc3)o2)c(F)c1)Nc1ccc(Cl)c(C(F)(F)F)c1	-18.5% (active)
COc1cc(-c2csc(NC(=O)c3cc(C(F)(F)F)cc(C(F)(F)F)c3)n2)cc(OC)c1OC	29.6%
NC(=O)C1(N2CCCCC2)CCN(CCCC(=O)c2ccc(F)cc2)CC1	9.84% (active)
O=C1c2ccccc2C(=O)c2c1ccc(C(=O)O)c2[N+](=O)[O-]	65.1%
O=C(NCc1ccc(Cn2c(=O)sn(-c3ccccc3)c2=O)cc1)OCc1ccc2cccc(O)c2n1	-56.8% (active)
COc1cc(NC(C)CCCN)c2ncccc2c1Oc1ccc(Cl)cc1 (centres undefined)	94.8%
CC1=C(C(=O)/C=C/c2ccc(N(C)C)cc2)C(c2ccccc2)NC(=S)N1 (centres undefined)	99.4%
Cc1ccc2oc3nc(C)c(C(=O)NCc4ccccc4)cc3c(=O)c2c1	73.4%
COC(=O)c1c(C)nc(C)c2c1C(=O)C(Br)=C(NCc1ccccc1)C2=O	-30.9% (active)
Cc1ccc(-c2csc(N)n2)cc1	112%
O=c1cc(-c2ccccc2)nc2cc(-c3ccco3)[nH]n12	82.7%
Nc1nc(-c2ccc(F)cc2)cc(-c2cnn(-c3ccccc3)n2)n1	101%
Cc1ccc(/C=C2\COc3ccc(O)cc3C2=O)cc1	-31.7% (active)
O=C(CCl)N1c2cccc3cccc(c23)N(C(=O)CCl)C1c1cn(-c2ccccc2)nc1-c1cccc([N+](=O)[O-])c1	27.7%
Clc1ccc([I+]c2ccc(Cl)cc2Cl)c(Cl)c1	-38.3% (active)
CC(C)(C)CC(C)(C)n1nnnc1C(NC12CC3CC(CC(C3)C1)C2)c1ccccc1 (centres undefined)	99.3%
COc1cc(-c2c(C#N)c(-c3cccs3)nc3c2c(-c2ccccc2)nn3-c2ccccc2)ccc1O	99.3%
COc1ccc(-c2cc(=O)n(-c3nc4ccccc4[nH]3)[nH]2)cc1OC	35.4%
CO[C@H]1CC[C@@]2(C)C(=CC[C@H]3[C@@H]4C[C@H](O)C[C@@]4(C)CC[C@@H]32)C1	22.6%
CC(=O)c1c(/C=C/c2ccc(C)cc2)c2ccccc2[nH]c1=O	99.3%
Cc1ccc(S(=O)(=O)NCCN2c3nc4ccccc4cc3Sc3cc4ccccc4nc32)cc1	94.4%
Cc1ccnc2c(NC(C)CCCN)cc(O)c(O)c12 (centres undefined)	7.56% (active)
CCN(CC)CCCC(C)NC(=S)N/N=C(\C)c1ccccn1 (centres undefined)	-3.79% (active)
CC(=O)Nc1nc(C)c(C(=O)NNC(=O)Nc2ccccc2)s1	108%
CC(C)NC[C@@H](C(=O)N1CCN(c2ncnc3c2[C@H](C)C[C@H]3O)CC1)c1ccc(Cl)cc1	82%
CCCCCCCC(=O)SCC/C=C/[C@@H]1CC(=O)NCc2cccc(n2)CN(Cc2ccc(Cl)cc2)CC(=O)N[C@@H](C(C)C)C(=O)O1	13%

SMILES	growth
CC(C)(C)n1cc(-c2ccnc(NCCNS(=O)(=O)c3cccc4ccccc34)c2)c(-c2cccc(O)c2)n1	71%
COc1cc(OC)cc(C(=O)Nc2cnc(Nc3ccc(N4CCOCC4)nc3)nc2Oc2ccc(C(F)(F)F)cc2)c1	94.7%
O=C(Cc1nc2ccc([N+](=O)[O-])cc2nc1CC(=O)c1ccccc1)c1ccccc1	31.5%
Cc1ccc2c(n1)C(=O)C(Oc1ccc(F)cc1)=CC2=O	54%
O=C1CCC/C=C\C[C@H]2C=CC(=O)/C2=C/C[C@H](CCc2cccc(C(F)(F)F)c2)O1	-25.5% (active)
O=C(NCCN1CCC(O)CC1)c1cc2c(o1)C(=O)c1ccccc1C2=O	-13.9% (active)
[Ag].[Ag].[NH-]S(=O)(=O)c1ccc(N=Nc2cc(N=Nc3ccc(S([NH-])(=O)=O)cc3)c3c(NC(=O)C(Cl)Cl)cccc3c2OC(=O)C(Cl)Cl)cc1.[c-]1nccs1.[c-]1nccs1	44.2%
COC(=O)Cc1cc(COC(C)=O)ccc1C	84.8%
O=C(N/N=C/c1ccc2c(c1)OCO2)c1cnn2c1NC(c1ccccc1)C2 (centres undefined)	56.3%
C=C1C(=O)O[C@H]2[C@H]1CC/C(COC(=O)NCc1ccc(Cn3c(=O)sn(CCCCl)c3=O)cc1)=C\CC[C@@]1(C)O[C@@H]21	-50.6% (active)
O=C(CNCCN1CCOCC1)N1c2cccc3cccc(c23)N(C(=O)CNCCN2CCOCC2)C1c1cn(-c2ccccc2)nc1-c1cccc([N+](=O)[O-])c1	67.6%
O=[N+]([O-])c1ccc(N=Nc2ccccc2)cc1	67.1%
COc1cc(-c2csc(NC(=O)Nc3ccc(Cl)c(C(F)(F)F)c3)n2)cc(OC)c1OC	-6.26% (active)
COc1ccc(OC)c(/C=C2\Oc3cc(OCCN4CCCC4)ccc3C2=O)c1	69.2%
CCN(CC)CCCC(C)Nc1c2ccc(C)cc2nc2ccc(OC)cc12 (centres undefined)	11.4%
CCn1cc(-c2ccnc(NCCNS(=O)(=O)c3ccc(Br)cc3)c2)c(-c2cccc(OC)c2)n1	81.4%
CC/C(=C(/c1ccc(Cl)cc1)c1ccc(OCCN2CCCCCC2)cc1)c1ccccc1	49.9%
C=C1CC[C@@H]2[C@](C)(COC(C)=O)[C@H](OC(C)=O)CC[C@@]2(C)[C@@H]1CC(Nc1ccc(S(=O)(=O)Nc2ccc(Cl)nn2)cc1)C1=CCOC1=O (some centres undefined)	-17.5% (active)
Nc1ncnc(Nc2ccccc2)n1	107%
CS(=O)(=O)c1ccc(C(=O)Nc2ccc(Cl)c(-c3ccccn3)c2)c(Cl)c1	14.2%
CCOC(=O)C(=Cc1ccc(-c2ccccc2)cc1)C(=O)OCC	-10.6% (active)
CC(C)NC(=O)OCC#CCOC(=O)NC(C)C	95.7%
Clc1ccc(/C=N\N=C\c2ccc(Cl)c(Cl)c2)cc1Cl	135%
CSc1nc2sc3c(c2c(=O)n1-c1ccc(C(C)C)cc1)CCC(=O)C3	6.88% (active)
Cc1nc2c(c(=O)[nH]1)C(c1ccccc1)c1ccc3ccccc3c1O2 (centres undefined)	-2.8% (active)
CC/C=C\C[C@H](O)C/C=C1/C(=O)C=C[C@@H]1C/C=C\CCCC(=O)OC(C)C	-38.3% (active)
Cc1cc2c(c(C)n1)CN(C(=O)Nc1nc(-c3cncs3)ccc1N)C2	139%

SMILES	growth
Cn1cc(-c2nc(-c3cn(C)c4ncccc34)cs2)c2ccccc21	28.4%
CC1SC(c2ccc(Cl)cc2)N(CCc2cccs2)C1=O (centres undefined)	-3.88% (active)
CCN1CCC[C@H]1c1cc(O)c2c(c1OC)C[C@H]1C[C@H]3[C@H](N)C(=O)C(C(N)=O)=C(O)[C@@]3(O)C(=O)C1=C2O	-49.2% (active)
Oc1cccnc1CN1CCCC1	100%
NCCNc1nc2ccc(F)cc2c2c(=O)c3cc(F)ccc3sc12	21.2%
CCCCOc1ccc(/C=N/Nc2cc(C)nc3ccc(Br)cc23)cc1	1.52% (active)
O=C(CN1CCCCC1)Nc1ccc2oc(=O)ccc2c1	78.1%
CCN(CC)CCNC(Cc1ccccc1)c1ccc(OCc2ccccc2)cc1 (centres undefined)	46.8%
COc1cc(Cc2cc(-c3ccc(Cl)cc3)n[nH]c2=O)ccc1O	93.5%
Cc1cc(=O)c2cc3nc(-c4cccnc4)oc3c(Br)c2o1	84.9%
CCNc1cc(S(=O)(=O)O)ccc1C	93.8%
CCOC(=O)c1c2c(c(C)n1Cc1ccc(OC)cc1)-c1nc(N)ncc1CC2	68.8%
S=C=Nc1ccc2ccccc2c1	91.7%
Cc1ccnc(Nc2nc3ccccc3[nH]2)n1	87%
CCCCC[C@H]1C/C=C2/C(=O)C=C[C@@H]2C/C=C\CCCC(=O)O[C@@H](CCCCC)C/C=C2/C(=O)C=C[C@@H]2C/C=C\CCCC(=O)O1	-47.6% (active)
CCOC(=O)c1noc2c1CCc1cn(Cc3cc(OC)cc(OC)c3)cc1-2	77.1%
Nc1ccc(F)c(Cl)c1F	95.6%
COc1ccc(/C(=C/c2ccc3ccccc3c2)c2nn[nH]n2)cc1OC	-1.21% (active)
C#Cc1ccc(-n2c(/C=C/c3ccc4ccccc4c3)nc3ncccc3c2=O)cc1	-2.99% (active)
C[n+]1c2ccccc2nc2c(N)cc(N)cc21	74.7%
CCn1cc(C(=O)O)c(=O)c2cc(F)c(N3CCN(S(=O)(=O)c4ccc(Cl)cc4Cl)CC3)cc21	-51.7% (active)
Oc1ccc2ccccc2c1N=Nc1ccccn1	-32.4% (active)
COc1ccc(-c2nn3c(-c4cc(F)c(Cl)cc4Cl)nnc3s2)cc1	-1.09% (active)
CCOC(Cc1c(N)[nH]c(=S)[nH]c1=O)OCC	90.3%
O=C(CN1C(=O)NC2NC(=O)NC21)N/N=C/c1ccc(Cl)cc1Cl (centres undefined)	99.4%
